A short description of this assay: cell-free HIV fusion peptide-binding blockers – biochemical, uHTS, fluorescence dequenching, primary screen (AID 1986). Particulars: 30 min, stronger effect = higher value.
Setting [1] is: measured here: repeat confirmation average inhibition, at 18.6 µM.

The text below walks through data of PubChem BioAssay AID1986 (Sanford-Burnham Center for Chemical Genomics, 2009).

Screen size: about 290,000 compounds; about 890 (0.31%) were called active. Cut-off read from the data, not from the text of the source: active = inhibition mostly above about 52% (no sharp cut-off); inactive = mostly below about 76%. The full list was thinned out, with actives kept by preference.

A word on the inhibition: it is the drop in the measured response relative to a control, in per cent.

As for `Cc1nc2ccc(S(=O)(=O)Nc3cc(-c4nc5cccnc5s4)ccc3C)cc2s1`, the inhibition (at 20 µM) was 3.9% (inactive).
The same measure, in the same setting: the same measure for `COc1ccc(/C=C(\C#N)c2nc3ccc(C)cc3[nH]2)cc1Oc1ccc(C(F)(F)F)cc1[N+](=O)[O-]`: 10% (inactive).
Still for that read-out and setting: with `COc1c(/C=C2\SC(=Nc3ccccc3Cl)NC2=O)cccc1[N+](=O)[O-]` the figure was 20% (inactive).
Same read-out and setting: the same measure for `COc1ccc(/C=C2\OC(=S)N(C)C2=O)cc1`: -1.3% (inactive); for `CCOc1ccc(/C=C2/SC(=S)N(C(C(=O)O)c3ccccc3)C2=O)cc1OCC` (stereo not drawn): 56.2% (active).
Turning to `COc1cc(/C=C2\SC(=S)N(C(C(=O)O)c3ccccc3)C2=O)ccc1O` (stereo not drawn), the inhibition (at 20 µM) was 47.4% (inactive).
The same measure, in the same setting: with `CC(=O)CC(c1ccc([N+](=O)[O-])cc1)c1c(O)c2ccccc2oc1=O` (stereo not drawn) the figure was 3.8% (inactive).
Still for that read-out and setting: the same measure for `O=C(NN=C1C2CC3CC(C2)CC1C3)c1cccc(S(=O)(=O)N2CCOCC2)c1`: 2.1% (inactive); for `CN=C(Nc1ccc(C(=O)OC)s1)c1ccc(Cl)cc1`: 0.5% (inactive).
Still for that read-out and setting: the same measure for `Cc1ccc(C)c(NC(=O)CSc2nnc(CNC(=O)c3ccco3)n2C)c1`: -1.8% (inactive).
Consider `Cc1ccc(-n2nc3c(c2NC(=O)c2ccc4c(c2)OCO4)CS(=O)C3)cc1` (stereo not drawn), for which, for the setting “at 20 µM”, the inhibition was -0.3% (inactive).
Same read-out and setting: the same measure for `O=C1N=C(N2CCCC2C(=O)O)S/C1=C\c1ccco1` (stereo not drawn): 52.2% (active); for `Cc1cc(-n2c(C)cc(C(=O)CSc3ccc4c(c3)OCCO4)c2C)no1`: 2.6% (inactive); for `Cc1cc(-n2nc3ccccc3n2)c(O)c([N+](=O)[O-])c1`: 0.3% (inactive).
Same read-out and setting: with `COc1cc(/C=N/NC(N)=O)cc([N+](=O)[O-])c1O` the figure was -1.1% (inactive); with `N#Cc1c(Cl)nc(SCc2ccccc2)nc1-c1ccccc1`, -2.7% (inactive).
Regarding `Cc1ccc(N=Cc2sc(O)c3ccccc23)cc1`, the inhibition was 101% (active) (at 20 µM) and 104% under setting [1].
For the compound `CS(=O)(=O)C1=NSC2=NC(=O)/C(=C\c3ccc(-c4ccccc4)o3)C(=N)N21`, under “at 20 µM”, the inhibition is 34.9% (inactive).
On the same count and under the same terms, the same measure for `O=C(/C=C/c1ccc([N+](=O)[O-])cc1)Nc1cccc(C(=O)Nc2ccccc2C(=O)O)c1`: 54.1% (active).
As to `CC(C)NC(=O)/C(C#N)=C/c1ccc(N(C)C)o1`, the inhibition is, setting by setting: (at 20 µM) 82.3% (active); under setting [1], 64.2%.
Regarding `COc1cc(N=Cc2c(O)c3ccccc3oc2=O)c(OC)cc1Cl`, the inhibition (at 20 µM) is 73.9% (active) and the inhibition under setting [1] is 196%.
Consider `CN(C)c1ccc(N=Cc2nc(-c3ccccc3)oc2O)cc1`, for which the inhibition runs as follows: (at 20 µM) 84.5% (active); under setting [1], 132%.
Consider `CC(=O)C1=C(c2ccccc2)NC(=O)NC1c1cccs1` (stereo not drawn), for which the inhibition (at 20 µM) was 0.1% (inactive).
The same measure, in the same setting: the same measure for `Cc1c2ccccc2nc2c(F)c(NC(C)C)c(F)c(F)c12`: 36.2% (inactive).
With `CCN1CC=C2C(C#N)=C(N)C(C#N)(C#N)C(CCc3ccccc3)C2C1` (stereo not drawn), the inhibition (at 20 µM) is -0.3% (inactive).
Same read-out and setting: with `O=C(N/N=C/c1cc([N+](=O)[O-])ccc1O)C(O)(c1ccccc1)c1ccccc1` the figure was 15.6% (inactive).
With `CCOc1cc(/C=N/NC(=O)Cc2ccc(C(F)(F)F)cc2[N+](=O)[O-])c(Br)cc1OC`, the inhibition (at 20 µM) was 0.7% (inactive).
With `O=C1N/C(=C/c2ccc(N3CCCC3)cc2)C(=O)N1c1ccccc1`, the inhibition (at 20 µM) is 4.9% (inactive).
On to `COc1ccccc1CC(=O)Nc1cccc2c1CCCC2`, for which the inhibition (at 20 µM) was -2.5% (inactive).
As for `Cc1ccc(C)c(S(=O)(=O)NCCCn2ccnc2)c1`, where the note is “at 20 µM”, the inhibition was -0.3% (inactive).
Same read-out and setting: with `Cc1ccc(S(=O)(=O)Nc2nc(-c3ccccc3)cs2)cc1` the figure was 6.9% (inactive).
The same measure, in the same setting: with `O=C(COc1ccc(Cl)cc1Cl)Nc1ccc2nc3n(c(=O)c2c1)CCCC3` the figure was -2.9% (inactive).
Same read-out and setting: with `Cc1cc(C)n2nc(C(F)(F)F)c(-c3ccccc3)c2n1` the figure was 0.5% (inactive).
Consider `Fc1ccc(N2CCN(C(c3cccs3)c3nnnn3CCc3ccccc3)CC2)cc1` (stereo not drawn), for which the inhibition (at 20 µM) is -1.4% (inactive).
On the same count and under the same terms, with `COc1ccc(NC(=O)/C(C#N)=C\c2ccc(N3CCOCC3)o2)cc1` the figure was 149% (inactive); with `COc1nc2ccccc2nc1OC`, 0.6% (inactive); with `CCN(CC)C(=O)CC(c1ccc(F)cc1)c1ccc(OC)cc1` (stereo not drawn), 2% (inactive).
Consider `O=C(O)c1cc(-c2ccco2)nc2ccccc12`, for which the inhibition (at 20 µM) is 0.1% (inactive).
As to `CC1CC(=O)c2c(cc3c(-c4c(O)cc(O)c5c(O)c6c(cc45)OC(C)CC6=O)c(O)cc(O)c3c2O)O1` (stereo not drawn), under “at 20 µM”, the inhibition was 56.7% (active).
Same read-out and setting: the same measure for `Cc1nc2c(C(=O)NCCc3ccccc3Cl)c[nH]n2c(=O)c1Cl`: 56.9% (active).
Regarding `Cc1ccc(S(=O)(=O)/N=C2/NC(=O)/C(=C/c3ccccc3)S2)cc1`, the inhibition by setting is: (at 20 µM) 59.7% (inactive); under setting [1], 46.5%.
Regarding `CC1CCc2c(sc(NC(=O)C3c4ccccc4Oc4ccccc43)c2C(N)=O)C1` (stereo not drawn), the inhibition (at 20 µM) was -1.5% (inactive).
Take `CN(C)S(=O)(=O)c1cccc(C(=O)OCC(=O)NCc2ccc3c(c2)OCO3)c1`: where the note is “at 20 µM”, the inhibition is 0.4% (inactive).
`CC1CCN(c2ccc3nnc(CCC(=O)N4CCN(c5ccccc5F)CC4)n3n2)CC1`: the inhibition (at 20 µM) was 0.3% (inactive).
Still for that read-out and setting: the same measure for `COCCN(C(=O)C1CCC1)c1nnc(-c2cccnc2)s1`: -0.2% (inactive).
With `COc1ccc(NCC(=O)N/N=C(\C)c2cc3ccccc3o2)cc1`, the inhibition (at 20 µM) is -3.3% (inactive).
Still for that read-out and setting: with `CN(C)/C=C(/C(=O)c1ccc(Cl)c(Cl)c1)S(C)(=O)=O` the figure was 0.6% (inactive).
On to `O=C(O)COc1ccccc1C(Nc1ccccn1)c1cc(Cl)c2cccnc2c1O` (stereo not drawn), for which the inhibition (at 20 µM) is 56.9% (active).
`Cc1c(Cl)c(C(=O)NC2C3CC4CC(C3)CC2C4)nn1C` (stereo not drawn): the inhibition (at 20 µM) is -1.2% (inactive).
The same measure, in the same setting: the same measure for `Cc1c(C(=O)N2CCC(C)CC2)cccc1[N+](=O)[O-]`: -0.4% (inactive).
`O=c1cc2oc3cc(O)c(O)cc3c(-c3ccccc3O)c-2cc1O`: the inhibition (at 20 µM) was 148% (inactive).
Same read-out and setting: the same measure for `COc1ccc(C2C(C(=O)N3CCN(c4ccccn4)CC3)CCC(=O)N2c2ccc(OC)cc2)cc1` (stereo not drawn): -2.1% (inactive).
Same read-out and setting: the same measure for `COc1ccccc1C(C)NC(=O)CCOc1cccc(C)c1` (stereo not drawn): -1.1% (inactive).
For the compound `COc1ccc(C(=O)/C(C#N)=N/Nc2cccc([N+](=O)[O-])c2)cc1`, the inhibition (at 20 µM) is 20.6% (inactive).
On the same count and under the same terms, the same measure for `CCCOc1c(Br)cc(C(N)=O)cc1OCC`: -1.3% (inactive); for `N#CC1CC(c2ccccc2)=NN1c1ccccc1[N+](=O)[O-]` (stereo not drawn): -3.1% (inactive).
For `O=C1N/C(=N\S(=O)(=O)Cc2ccccc2)S/C1=C/c1cc([N+](=O)[O-])ccc1O`, the inhibition (at 20 µM) is 69.6% (active).
Consider `CCc1ccc(/C=C/c2c[nH]c3ccccc23)[n+](CC)c1`, for which the inhibition (at 20 µM) is 2.5% (inactive).
Same read-out and setting: with `COc1cc(OC)cc(C(=O)n2nc(C)cc2C)c1` the figure was -0.7% (inactive).
On the same count and under the same terms, with `COCCN(C(=O)Nc1ccc(OC)cc1OC)C1CCN(C(C)C)CC1` the figure was -0.7% (inactive).
On the same count and under the same terms, the same measure for `CCOC(=O)c1c(-c2ccc(OC)cc2)csc1/N=C/C1=C(O)CCCC1=O`: 71.6% (active); for `N#CC(C#N)=Cc1ccc(OCC(=O)N2CCOCC2)cc1`: 0.6% (inactive); for `CC(=O)c1ccc(NC(=O)CCCN2C(=O)/C(=C/C(C)=C/c3ccccc3)SC2=S)cc1`: 3.3% (inactive).
Regarding `COc1cc(/C=C2/C(=N)N3N=C(C)SC3=NC2=O)ccc1OS(=O)(=O)c1ccc(C)cc1`, the inhibition (at 20 µM) was 13.4% (inactive).
Consider `CCOC(=O)c1ccc2c(c1)C1C=CCC1C(C(=O)OCC)N2` (stereo not drawn), for which the inhibition (at 20 µM) is 19.8% (inactive).
Same read-out and setting: the same measure for `COc1cc2[nH]c(=O)n(CCCCCC(=O)NCCc3c[nH]c4ccccc34)c(=O)c2cc1OC`: 2.6% (inactive); for `Cc1cc(-c2csc(NC(=O)c3ccc(=O)[nH]c3)n2)c(C)n1Cc1ccco1`: 61% (active); for `COc1ccc2c(Cl)c(C(=O)NN)sc2c1`: 1.3% (inactive).
Same read-out and setting: with `COc1ccc(C)cc1-n1nnnc1SCC1CCCO1` (stereo not drawn) the figure was 1% (inactive); with `COc1ccc(NS(=O)(=O)c2cccc(NC(=O)NC3CCCCC3)c2)cc1`, 2% (inactive); with `O=C(N/N=C/c1cc(Br)ccc1O)c1ccncc1`, 3.3% (inactive).
Still for that read-out and setting: with `CCOc1ccc2nc(NC(=O)CSc3ccccc3)sc2c1` the figure was 2.6% (inactive); with `CCSc1nnc(-c2sc3nnc(-c4ccccc4)c(-c4ccccc4)c3c2N)o1`, 98.4% (active); with `O=C(COC(=O)CCCOc1ccccc1)NNC(=O)c1ccc([N+](=O)[O-])cc1`, -0.7% (inactive).
As to `COc1ccc(-c2nn(-c3ccccc3)cc2/C=C2/SC(=S)N(CCC(=O)O)C2=O)cc1`, for the setting “at 20 µM”, the inhibition is -0.4% (inactive).
On the same count and under the same terms, the same measure for `CCOC(=O)C1=C(CC)OC(N)=C(C#N)C1c1ccc(OC)c(C)c1OC` (stereo not drawn): -1.8% (inactive); for `O=C(NC1CC2CCCC(C1)N2Cc1ccco1)NC12CC3CC(CC(C3)C1)C2` (stereo not drawn): 0.1% (inactive); for `O=C(CN1CCN(c2ccc(F)cc2)CC1)Nc1ccc(S(=O)(=O)N2CCOCC2)cc1`: 0.3% (inactive).
In the case of `O=C1OC(c2ccco2)=N/C1=C\c1ccc(-c2cccc(C(F)(F)F)c2)o1`, the inhibition (at 20 µM) is 55.6% (active) and the inhibition under setting [1] turned out to be 164%.
Turning to `COCCCN(C(=S)NC(=O)C(C)(C)C)c1c(N)n(Cc2ccccc2)c(=O)[nH]c1=O`, the inhibition (at 20 µM) is -2.2% (inactive).
Still for that read-out and setting: the same measure for `CCCN1C(=O)/C(=C/c2c(N3CCNC(=O)C3CC(=O)OC)nc3c(C)cccn3c2=O)SC1=S` (stereo not drawn): 148% (inactive); for `CCCCc1ccc(-c2csc(/C(C#N)=C/c3ccco3)n2)cc1`: 49.9% (inactive); for `COc1cc(/C=N\Nc2ccc([N+](=O)[O-])cc2)ccc1OCC(=O)Nc1ccc(C)c(C)c1`: 27.8% (inactive).
Still for that read-out and setting: with `Cc1c(Cc2ccccc2)sc(NC(=O)/C=C/c2cccc3ccccc23)c1C(N)=O` the figure was 3.6% (inactive); with `Cc1ccc(Cc2c(C)[nH]c(=S)[nH]c2=O)cc1`, 0.1% (inactive).
The same measure, in the same setting: with `CSc1cccc(NC(=O)c2nnn(Cc3ccccc3)c2N)c1` the figure was -1.1% (inactive); with `CCS(=O)(=O)C1=NSC2=NC(=O)/C(=C\c3ccc(OC(=O)c4ccco4)c(OC)c3)C(=N)N21`, 20.4% (inactive).
For `CC(C)(C)OC(=O)N1CCC(c2cc(=O)n3[nH]c(-c4ccc(Cl)cc4)cc3n2)CC1`, under “at 20 µM”, the inhibition was -1.3% (inactive).
Take `COc1ccc(/C=C(\C#N)C(=O)c2c(C)[nH]c3ccccc23)cc1OC`: the inhibition (at 20 µM) was -1.1% (inactive).
Still for that read-out and setting: with `O=C(O)c1cccc(N/N=C/c2ccc(OC(F)(F)F)cc2)c1` the figure was 26.1% (inactive); with `CN(C)CCCN1C(=O)C2CCc3[nH]c4ccccc4c3C2C1=O` (stereo not drawn), -1% (inactive); with `Cc1ccc(N=Nc2c(O)[nH]c3ccc(F)cc23)cc1`, 111% (active).
Regarding `O=C(O)CC(C(=O)O)N1C(=O)/C(=C/C=C/c2ccco2)SC1=S` (stereo not drawn), the inhibition (at 20 µM) is 65.6% (inactive) and the inhibition under setting [1] amounted to 23.1%.
On to `O=c1/c(=C/c2ccccn2)sc2nc3ccccc3n12`, for which the inhibition (at 20 µM) was -0.5% (inactive).
For `COc1ccc(C(C)=O)cc1CSc1nc2cc(C(=O)O)ccc2c(=O)n1Cc1ccccc1`, the inhibition (at 20 µM) was 62.4% (active).
As for `CCCNC(=O)Cn1c(=O)/c(=C\c2ccc(-c3ccc([N+](=O)[O-])cc3)o2)s/c1=C\C(=O)C(C)(C)C`, under “at 20 µM”, the inhibition was 145% (inactive).
`CCOC(=O)CC1C(=O)NCCN1c1nc2ccc(C)cn2c(=O)c1/C=C1\SC(=S)N(CC(C)C)C1=O` (stereo not drawn): the inhibition is 109% (active) (at 20 µM) and 147% under setting [1].
`O=C1C(=Cc2cccn2-c2ccc(O)cc2)C(=O)c2ccccc21`: the inhibition (at 20 µM) was 63.1% (active) and the inhibition under setting [1] is 70.3%.
Take `CCOC(Cn1c(SCc2cc(C(C)=O)ccc2OC)nc2ccccc2c1=O)OCC`: under “at 20 µM”, the inhibition is 3.3% (inactive).
Turning to `N=C1S/C(=C\c2ccco2)C(=O)N1c1nccs1`, the inhibition (at 20 µM) was 51.1% (active).
Regarding `CCCCCCc1cc2cc(-c3nnc(-c4cc(OC)c(OC)c(OC)c4)o3)c(=O)oc2cc1O`, the inhibition (at 20 µM) is 73.7% (active) and the inhibition under setting [1] was 61.9%.
With `O=C(OCc1ccccc1)c1cnc(Cl)c(Cl)c1`, the inhibition (at 20 µM) is -1.7% (inactive).
On the same count and under the same terms, the same measure for `O=C(Nc1ccccc1C(=O)O)/C(=C/c1ccc([N+](=O)[O-])cc1)NC(=O)c1ccc(Br)o1`: 20.5% (inactive).
